# Compound activity as filed in PubChem.
# ELG1 genotoxic: genotoxicity induction in ELG1-luciferase HEK293T cells. HEK293T ELG1-luciferase reporter, luminescence, 16 h. Potency, µM (highest dose often 46 µM), for inactives: top-dose activity change, positive = activation, hits mostly activators. 330,000 compounds, 1.3% hits; further: % of control where 0% means no effect; nearly all actives have a fitted effect of over 60% in size
#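 ELG1-luciferase HEK293T cells, 2,000/well; compound pinned in; 16 hr, 37 °C, 5% CO2; ONE-Glo, 30 min RT; luminescence on CCD imager.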
# FLuc counter: firefly luciferase modulation, counter-screen for miR-21 project. purified FLuc, Km substrates, luminescence inhibition. P08659. 360,000 compounds, 6.9% hits. Potency, µM (series often up to 57.5 µM), without a hit: top-dose activity change, negative = inhibition, most hits filed as inhibitors;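 further: plate controls were vehicle for no effect and reference inhibitor for full effect; nearly all actives have a fitted effect of over 55% in size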
# Target sequence (P08659 whole entry, looked up): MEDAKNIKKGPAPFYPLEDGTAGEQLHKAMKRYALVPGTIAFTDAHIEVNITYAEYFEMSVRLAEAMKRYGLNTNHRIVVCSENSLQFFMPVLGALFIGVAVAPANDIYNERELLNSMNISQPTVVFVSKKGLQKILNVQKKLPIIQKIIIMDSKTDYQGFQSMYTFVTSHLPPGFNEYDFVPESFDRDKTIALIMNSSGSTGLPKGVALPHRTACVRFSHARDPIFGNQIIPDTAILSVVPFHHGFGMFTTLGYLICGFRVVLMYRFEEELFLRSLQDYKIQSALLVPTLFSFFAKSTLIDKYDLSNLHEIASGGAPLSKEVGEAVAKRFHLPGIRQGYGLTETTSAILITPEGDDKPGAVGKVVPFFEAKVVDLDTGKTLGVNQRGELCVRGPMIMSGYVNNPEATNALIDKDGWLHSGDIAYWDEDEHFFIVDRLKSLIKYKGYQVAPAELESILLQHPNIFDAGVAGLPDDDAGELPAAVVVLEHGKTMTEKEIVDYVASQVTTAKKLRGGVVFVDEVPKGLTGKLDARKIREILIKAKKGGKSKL
#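 Purified P. pyralis luciferase (10nM final) with 10uM D-luciferin and 10uM ATP (Km levels) in 50mM Tris acetate pH 7.5, 10mM Mg acetate, 0.01% Tween-20, 0.05% BSA; qHTS 6-point titration, ~60 µM downward; luminescence read.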
# Rab9 prom act: Rab9 promoter activation; AID 485297; Potency, µM (doses to about 9.22 µM), for inactives: at the highest dose activation, negative = inhibition, most hits filed as activators; 320,000 compounds, 2.8% hits; Huh7 Rab9 promoter-luciferase reporter, luminescence, 24 h; further: % of control where 0% means no effect; nearly all actives have a fitted effect of over 60% in size
#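 Measured in stably transfected Huh7 cells bearing a Rab9 promoter–luciferase construct: 24 h compound treatment at 37 °C, followed by luminescence detection.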
# SMN2 splice up: enhancers of SMN2 splice variant expression. 210,000 compounds, 2.8% hits. Potency, µM (highest dose often 46.1 µM), inactives show at the top dose activity change, positive = activation, most hits filed as activators. HEK293 SMN2-luciferase splicing reporter, luminescence, 30-36 h. AID 1458; further: % of control where 0% means no effect; nearly all actives have a fitted effect of over 55% in size
#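 qHTS luciferase splicing reporter: luminescence rises when SMN2 exon 7 is included in transfected HEK293 cells. Compound exposure lasted 30-36 h at 37C, with 4.5 mM final sodium butyrate as control, followed by a ONE-Glo read.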
# p53 reactivation: re-activators of mutant p53; Potency, µM (doses to about 92.2 µM), without a hit: at the highest dose activity change, positive = activation, usual class: activators; H1299 p53-A138V BP100-luciferase reporter, luminescence, 24 h; 320,000 compounds, 0.063% hits; further: % of control where 0% means no effect; nearly all actives have a fitted effect of over 45% in size
#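 p53-null H1299 cells stably carrying temperature-sensitive p53-A138V and a BP100-luciferase reporter were pinned with compounds (4-point, 1:5 series) and held 24 hrs at 37 deg C. Luminescence was read 10 min after detection reagent.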
# NPC1 promoter act: NPC1 promoter activation; Huh7 NPC1 promoter luciferase reporter, 24 h; Potency, µM (titrated, usually from 9.22 µM), for the others: at the top dose activation, most hits filed as activators; 320,000 compounds, 2.4% hits; AID 485313; further: % of control where 0% means no effect; nearly all actives have a fitted effect of over 60% in size
#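 Quantitative HTS used a cell-based reporter: Huh7 cells stably bearing the NPC1 promoter upstream of luciferase were treated with compounds for 24 h, and promoter activation was read as luminescence.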
# Starred values were filed as active, the others as inactive; ? = inconclusive; . = no result shown; [ ] = dose if it differs, or a comment. Most compounds without a hit are left out; they make up all but 7.4% or so of the library. The call rests on the fitted dose curve; in most records, active means well fitted curve in the direction sought with a large enough effect; inconclusive means small, poorly fitted or top-dose-only effect, or another doubt; inactive means no such curve, though single readings can be large; an effect the other way counts as inactive or inconclusive. Potency means the concentration at half of the fitted maximal effect.
SMILES,ELG1 genotoxic,FLuc counter,Rab9 prom act,SMN2 splice up,p53 reactivation,NPC1 promoter act
CC(=O)Nc1ccc(-c2cc(N)n(-c3ccccc3)n2)cc1,?,9.53µM*,3.16µM*,.,?,2.24µM*
O=C1CCCN1CC(=O)N1CCCC(Nc2cccc(F)c2)C1 (centres undefined),0.7%,-0.9%,0.0%,.,-9.2%,-2.3%
Cn1c(/C=C/c2ccccc2[N+](=O)[O-])nc2ccccc2c1=O,3.8%,?,?,.,10.9%,?
O=C(Nc1ccc([N+](=O)[O-])cc1)c1ccccc1,14.5%,16.9µM*,3.16µM*,.,.,2.24µM*
COc1ccccc1N1CCN(C(=O)CSc2ncccc2-c2nc3ccccc3[nH]2)CC1,4.2%,23.9µM*,1.4%,-35.5%,6.8%,0.4%
O=C(NCc1cccs1)Nc1ccc(Cl)cc1,11.0%,?,?,10µM*,?,?
O=C(Oc1ccc(C(=S)N2CCOCC2)cc1)c1ccc(Br)cc1,0.7%,-0.1%,-0.7%,20.9%,5.5%,-1.1%
CC(C)CC1c2[nH]c3ccccc3c2CCN1C(=O)c1cnccn1 (centres undefined),?,10.7µM*,3.55µM*,.,5.6%,3.55µM*
COC(=O)c1cccc(C(=O)Nc2ccc(C)cc2Br)n1,10.9%,10.7µM*,-17.5%,?,?,6.1%
COC(=O)c1ccccc1NC(=O)CSc1nc2sc3c(c2c(=O)[nH]1)CCCC3,.,?,.,11.7%,.,.
Cc1ccc2c(CN(C)Cc3ccccc3)cc(=O)oc2c1C,10.1%,15.1µM*,?,.,?,?
CCOC(=O)c1cc(OC(=O)c2cccc(F)c2)n(-c2ccccc2)n1,.,-12.3%,.,-0.9%,.,.
Cc1ccc(S(=O)(=O)N/N=c2\oc3ccccc3cc2C(=O)Nc2cccc(C)c2)cc1,13.1%,-0.8%,-1.7%,11.6%,29.7%,-1.1%
C/C(=N\NC(=O)c1ccccc1F)c1ccc(C#N)cc1,?,?,3.98µM*,?,?,?
CCOc1ccc(S(=O)(=O)Nc2cccc(-c3ccc(N4CCC(C)CC4)nn3)c2)cc1,.,2.69µM*,.,.,.,.
CCc1ccc(NC(=O)COc2ccc(F)cc2C(=O)c2cnn(-c3ccccc3)c2)cc1,14.3%,10.7µM*,?,.,?,13.3%
CC(O)CO (centres undefined),-3.0%,1.4%,-7.3%,-1.8%,1.2%,-5.3%
O=C(COc1ccc(Br)cc1Br)NC1CCS(=O)(=O)C1 (centres undefined),17.3%,-2.8%,1.6%,.,0.1%,-2.8%
Cc1ccc(-c2nc(-c3ccccn3)no2)cc1,-7.2%,0.0849µM*,0.0002µM*,.,-37.5%,-28.4%
CCN(CC)S(=O)(=O)c1ccc(NC(=O)CCc2c(C)nc3cc(-c4ccc(Cl)cc4)nn3c2C)cc1,.,?,.,-0.3%,.,.
CCc1ccc(-c2ccc(C(=O)C(F)(F)F)[nH]2)cc1,?,2.13µM*,1.12µM*,?,?,2µM*
CCOc1ccc(S(=O)(=O)N2CCC(C(=O)NCCc3ccc(S(N)(=O)=O)cc3)CC2)cc1,2.1%,-0.1%,-25.4%,.,0.7%,-5.5%
Cc1cccc(-n2cnc3cc(C(=O)NCc4ccccc4Cl)ccc32)c1,.,-15.0%,.,.,.,.
COc1ccc(NC(=O)c2c(-c3ccccc3)c(-c3ccccc3)nn(C)c2=O)c(OC)c1,.,-13.7%,.,1.3%,.,.
O=C(CSc1nnc(NC(=O)c2ccccc2F)s1)NCC1CCCO1 (centres undefined),?,12µM*,?,.,?,?
SMILES,ELG1 genotoxic,FLuc counter,Rab9 prom act,SMN2 splice up,p53 reactivation,NPC1 promoter act
CCCN1CCN(c2ncnc3sc(C(=O)Nc4ccc(C(C)C)cc4)c(C)c23)CC1,.,-5.5%,.,.,.,.
CC(C)(C)c1ccc(OCCC(=O)OCC(=O)NC2CC2)cc1,-0.6%,15.1µM*,-8.2%,.,-14.1%,-3.8%
CNC(=O)c1c[nH]c2ccc(S(=O)(=O)Nc3cccc(Cl)c3C)cc2c1=O,.,?,0.0%,-6.7%,.,1.9%
O=C(O)c1cc(-c2ccncc2)nc2ccccc12,.,.,.,-8.5%[9.22 µM],.,.
c1ccc(-c2nnc(CSc3nncs3)o2)cc1,23.1µM*,?,25.2%,?,?,27.9%
CCCCOc1ccc(/C=C2/Sc3ccccc3C2=O)cc1,7.7%,3.38µM*,28.4%,15.8µM*,12.6%,3.3%
CC(=O)Nc1ccc(SCC(=O)c2cc(C)n(-c3ccccc3F)c2C)cc1,?,6.01µM*,23.5%,-70.4%,34.1%,?
Cc1ccc(Cl)cc1-n1ncc2c(NC3CCCCCC3)ncnc21,.,-0.4%,.,.,.,.
C=CCOc1ccc(CNc2nccs2)cc1OCC,2.4%,-17.9%,-1.9%,-24.1%,-3.2%,-2.0%
Cc1ccc(/C=N/NC(=O)CNC(=O)c2cccs2)cc1,?,15.1µM*,28.5%,.,6.9%,1.5%
CC(=O)c1ccc(NC(=O)c2ccn[nH]2)cc1,10.3µM*,9.53µM*,3.55µM*,11.2µM*,23.1%,2µM*
C/C(=N\NC(=O)c1c(Cl)c(C)nn1C)c1cccc(NC(=O)c2cccc(F)c2)c1,-16.5%,10.7µM*,16.4%,.,-6.7%,1.6%
CCOc1ccc(/C=C2\N=C(c3cccs3)OC2=O)cc1OC,-0.7%,-24.1%,1.9%,25.6%,6.3%,-0.5%
COc1cccc(/C=N/NC(=O)N/N=C/c2cccc(OC)c2O)c1O,-7.5%,4.26µM*,-2.9%,.,21.4%,-2.2%
Cc1cccc(CNc2cc(-c3ccoc3)ncn2)c1,.,.,.,-3.3%,.,.
CC(=O)c1ccc(OCc2cc(C(=O)N3CCC(c4ccncc4)CC3)no2)cc1,8.8%,-0.1%,-16.0%,.,0.1%,-13.6%
O=C(Nc1nc(-c2ccc(F)cc2)cs1)C1CCCO1 (centres undefined),10.6%,12µM*,23.2%,11.3%,?,17.9%
COc1cc(C(=O)N/N=C/c2ccccn2)cc(OC)c1OC,-3.3%,2.8%,-4.0%,-15.8%,-4.9%,-21.6%
Brc1cccc(OCCCNC2CCCC2)c1,-5.0%,1.1%,-11.7%,.,.,0.2%
C=CCn1c(=O)c(C(=O)Nc2ccc(C)cc2)c(O)c2ccccc21,10.5%,?,24.7%,.,10.5%,?
COc1cc(/C=C2\SC(=S)N(Nc3ncc(C(F)(F)F)cc3Cl)C2=O)ccc1O,7.0%,8.49µM*,-3.3%,-2.8%,15.4%,-1.1%
